Several values for one entry are separate records, joined by “and”; a condition that tells them apart may be missing. Identical values can stand only once. Results filed as inconclusive are left out. Activity calls are given as the source filed them. Unless noted, calls follow the shape of the dose curve; as a rule, active = well fitted curve in the direction sought with a large enough effect in the repeat runs; inconclusive = weak or mixed curves; inactive = no such curve, though single readings can be large; an effect the other way counts as inactive or inconclusive.
Columns and labels:
[1] = qHTS assay for small molecule agonists of the p53 signaling pathway (AID 651631; calls by dose curve; also: nearly all actives have a fitted effect of over 15% in size; also: potency is read from the fitted curve at half-maximal effect)
Method in brief: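 HCT-116 p53RE-bla reporter line, 16 h compound treatment at 37 °C, then fluorescence after 2 h with B/G FRET substrate.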

[2] = qHTS assay for small molecules that induce genotoxicity in human embryonic kidney cells expressing luciferase-tagged ATAD5 (AID 651632); also: nearly all actives have a fitted effect of over 15% in size; also: potency is read from the fitted curve at half-maximal effect
Method in brief: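 Test compounds were delivered by pin tool onto HEK293T reporter cells (2,000/well) expressing ATAD5 fused to luciferase. After 16 hr at 37C, 5% CO2, Amplite was added for 30 min at room temperature and luminescence was measured.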

[3] = qHTS assay for small molecule agonists of the p53 signaling pathway - cell viability (AID 651633; calls by dose curve; also: nearly all actives have a fitted effect of over 30% in size; also: potency is read from the fitted curve at half-maximal effect)
Method in brief: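 p53RE-bla cells, seeded at 4,000 per well and rested 5 h at 37 C/5% CO2, received compounds in DMSO for 16 h at 37 C. CellTiter-Glo was then added, and luminescence was read after 30 min at room temperature to gauge cytotoxicity.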

[4] = qHTS assay for small molecules that induce genotoxicity in human embryonic kidney cells expressing luciferase-tagged ATAD5 - cell viability (AID 651634; calls by dose curve; also: nearly all actives have a fitted effect of over 25% in size; also: potency is read from the fitted curve at half-maximal effect)
Method in brief: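 Quantitative high-throughput format. HEK293T cells expressing ATAD5 fused to luciferase were plated at 2,000 cells/well and treated 15.5 hr with compound versus DMSO. Viability was determined by fluorescent live-cell protease substrate, 30 min at 37C.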

[5] = qHTS assay to test for compound auto fluorescence at 590 nm (red) in HepG2 cells (AID 720674)
Method in brief: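 Rose Bengal sodium served as the red fluorophore standard. HepG2 monolayers (overnight attachment, MEM with 10% FBS) were exposed to test compounds for 1 hr at 37 C and read at Ex 540/Em 590 nm.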

[6] = qHTS assay to test for compound auto fluorescence at 535 nm (green) in HepG2 cells (AID 720675)
[7] = qHTS assay to test for compound auto fluorescence at 460 nm (blue) in HEK293 cells (AID 720678); also: potency is read from the fitted curve at half-maximal effect
Method in brief: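 Cells were seeded and left to adhere for 4-5 hr at 37C. Compounds were then pin-transferred. After an overnight incubation at 37C under 5% CO2, intrinsic fluorescence at 405/460 nm was measured and referenced to triamterene.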

[8] = qHTS assay to test for compound auto fluorescence at 590 nm (red) in HEK293 cells (AID 720679)
Method in brief: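 Each well held 2,000 HEK293 cells in medium containing 10% dialyzed FBS. Following 4-5 hr attachment at 37C, 23 nL test compound or DMSO was added; plates sat overnight, and red fluorescence (540/590nm) was recorded.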

[9] = qHTS assay to test for compound auto fluorescence at 535 nm (green) in HEK293 cells (AID 720680)
[10] = qHTS assay to test for compound auto fluorescence at 460 nm (blue) in HEK293 cell free culture (AID 720681); also: potency is read from the fitted curve at half-maximal effect
Method in brief: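 Test compounds were pinned into cell-free culture medium (DMEM with 10% FBS) and fluorescence was read directly at Ex/Em 405/460 nm. Signals were expressed as fluorescence equivalents of triamterene, with DMSO vehicle as control.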

[11] = qHTS assay to test for compound auto fluorescence at 535 nm (green) in HEK293 cell free culture (AID 720682)
Method in brief: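 Steps: dispense DMEM/10% FBS into empty wells; pin in compound or DMSO; measure fluorescence at 485/535 nm. Values are fluorescein equivalents.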

[12] = qHTS assay to test for compound auto fluorescence at 590 nm (red) in HEK293 cell free culture (AID 720683)
Method in brief: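 Tox21 10K library compounds were pinned into cell-free DMEM with 10% FBS and fluorescence was read at excitation 540 nm. Activity is expressed as Rose Bengal sodium equivalency.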

[13] = qHTS assay to test for compound auto fluorescence at 590 nm (red) in HepG2 cell free culture (AID 720684)
Method in brief: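 Ex 540 / Em 590 nm read of compound in cell-free MEM (10% FBS). Rose Bengal sodium reference.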

[14] = qHTS assay to test for compound auto fluorescence at 460 nm (blue) in HepG2 cell free culture (AID 720685); also: potency is read from the fitted curve at half-maximal effect
Method in brief: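 Cell-free plates of MEM plus 10% FBS received 23 nL compound or DMSO vehicle; blue-channel (405/460 nm) intensity scored against triamterene as reference fluorophore.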

[15] = qHTS assay to test for compound auto fluorescence at 460 nm (blue) in HepG2 cells (AID 720687); also: potency is read from the fitted curve at half-maximal effect
Method in brief: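 Cells (2,000/well in MEM with 10% FBS) attached overnight at 37 C, then were exposed to compound or DMSO for 1 hr at 37 C, 5% CO2. Fluorescence read at Ex/Em 405/460 nm, expressed as triamterene-equivalent signal.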

[16] = qHTS assay for small molecule disruptors of the mitochondrial membrane potential - cell viability (AID 720634; calls by dose curve; also: nearly all actives have a fitted effect of over 20% in size; also: potency is read from the fitted curve at half-maximal effect)
Method in brief: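 Same-well counter-screen: following the MMP dye addition, CellTiter-Glo was added to 1 hr compound-treated HepG2 cells and luminescence read after 30 min at room temperature.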

[17] = qHTS assay to test for compound auto fluorescence at 535 nm (green) in HepG2 cell free culture (AID 720686)
[18] = target: Glucocorticoid receptor (Homo sapiens) (UniProt P04150); experiment: qHTS assay to identify small molecule agonists of the glucocorticoid receptor (GR) signaling pathway (AID 720691; active = well fitted activation curve with a large enough effect in the signal ratio in the repeat runs, not every such curve was filed as active; the % refers to the signal ratio; also: potency is read from the fitted curve at half-maximal effect); details: GR-bla HeLa, beta-lactamase reporter ratio, 18 h; activation: at 62.4 µM (top of the series)
Glucocorticoid receptor (Homo sapiens), sequence (P04150 whole entry, looked up): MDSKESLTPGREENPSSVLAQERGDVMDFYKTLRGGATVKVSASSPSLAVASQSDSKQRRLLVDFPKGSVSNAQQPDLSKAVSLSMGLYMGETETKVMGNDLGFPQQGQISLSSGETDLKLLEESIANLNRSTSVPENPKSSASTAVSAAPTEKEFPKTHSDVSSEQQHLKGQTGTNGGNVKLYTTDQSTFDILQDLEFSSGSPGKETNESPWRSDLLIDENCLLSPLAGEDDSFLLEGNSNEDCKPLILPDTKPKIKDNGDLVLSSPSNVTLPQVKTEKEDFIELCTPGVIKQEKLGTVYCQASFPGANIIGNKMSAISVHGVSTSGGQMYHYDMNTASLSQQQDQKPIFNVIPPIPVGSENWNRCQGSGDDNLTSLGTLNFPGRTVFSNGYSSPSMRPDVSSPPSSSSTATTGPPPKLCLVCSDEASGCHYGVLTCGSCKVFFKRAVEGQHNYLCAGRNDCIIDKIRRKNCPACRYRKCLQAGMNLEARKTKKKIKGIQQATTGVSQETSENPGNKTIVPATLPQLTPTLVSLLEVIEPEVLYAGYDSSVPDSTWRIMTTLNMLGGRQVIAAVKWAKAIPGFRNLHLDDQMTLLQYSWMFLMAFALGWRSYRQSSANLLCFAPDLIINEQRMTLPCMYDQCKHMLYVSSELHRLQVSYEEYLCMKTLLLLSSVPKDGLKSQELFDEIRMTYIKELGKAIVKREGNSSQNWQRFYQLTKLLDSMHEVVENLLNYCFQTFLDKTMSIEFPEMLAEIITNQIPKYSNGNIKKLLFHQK
Method in brief: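 A HeLa cervical cancer line expressing GR and a glucocorticoid response element-driven beta-lactamase gene is treated with compounds for 18 h; LiveBLAzer B/G FRET substrate is then applied and fluorescence read.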

[19] = qHTS assay for small molecule disruptors of the mitochondrial membrane potential (AID 720635); also: potency is read from the fitted curve at half-maximal effect
Method in brief: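 HepG2 cells (2,000/well) attached overnight at 37C, then took compound for 1 hr at 37C, 5% CO2. Mito-MPS dye was added for 30 min; fluorescence was read at 490/535 nm (monomers) and 540/590 nm (aggregates).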

[20] = target: Glucocorticoid receptor (Homo sapiens) (UniProt P04150); experiment: qHTS assay to identify small molecule antagonists of the glucocorticoid receptor (GR) signaling pathway (AID 720692; active = well fitted inhibition curve with a large enough effect in the signal ratio in the repeat runs, not every such curve was filed as active; the % refers to the signal ratio; also: potency is read from the fitted curve at half-maximal effect)
Method in brief: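 GRE-bla HeLa line, dex-stimulated (5 nM final). Compound exposure 18 h, 37 C. Beta-lactamase FRET read after 2 h RT substrate.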

Measured: Potency
Tags tell the direction and shape of the fitted curve or compound fluorescence and quenching.

O=C(O)c1c(Cl)cccc1Cl
not listed: [16] | [17] | [18] | [19] | [20]
inactive: all other assays above

NC(=O)NS(=O)(=O)c1ccc(N)cc1
not listed: [3] | [19] | [20]
inactive: all other assays above

NC(=O)N1C(=O)C(C(=O)c2cc(Cl)cs2)c2cc(F)c(Cl)cc21 (centres undefined)
active: [1] 2.17 µM | [4] 27.3 µM
not listed: [3] | [15] | [16] | [18] | [19] | [20]
inactive: all other assays above

O=[N+]([O-])c1ccccc1Nc1ccccc1
not listed: [4] | [16] | [19] | [20]
inactive: all other assays above

Cc1nc(-c2ccc3c(c2)CCN(CCC2CCC(NC(=O)/C=C/c4ccc(F)cc4)CC2)CC3)no1 (centres undefined)
active: [1] 27.4 µM | [2] 19.4 µM | [18] 21.9 µM
not listed: [4] | [20]
inactive: all other assays above

CCCCc1oc2ccc(NS(C)(=O)=O)cc2c1C(=O)c1ccc(OCCCN(CCCC)CCCC)cc1
active: [3] 29.8 µM | [4] 26.6 µM | [16] 29.8 µM | [19] 9.44 µM
not listed: [1] | [18] | [20]
inactive: all other assays above

CC1=NC(C)OC1C (centres undefined)
active: [20] 34.7 µM
not listed: [1] | [8]
inactive: all other assays above

Cc1cc(=O)oc2cc(N(C)C)ccc12
active: [1] 48.6 µM | [7] 39.8 µM [fluorescent] | [10] 39.8 µM | [14] 44.7 µM [fluorescent] | [15] 44.7 µM [fluorescent]
not listed: [2] | [4] | [18] | [19] | [20]
inactive: all other assays above

O=C(OCC(COC(=O)c1ccccc1)(COC(=O)c1ccccc1)COC(=O)c1ccccc1)c1ccccc1
active: [19] 3.06 µM
not listed: [1] | [18] | [20]
inactive: all other assays above

C[n+]1ccn(Cc2ccccc2)c1
not listed: [1] | [6]
inactive: all other assays above

CCCCCCCCCCn1cc[n+](CCCCCCCCCC)c1C
active: [3] 68.7 µM | [4] 68.7 µM | [16] 54.5 µM | [19] 2.17 µM
not listed: [1] | [18] | [20]
inactive: all other assays above

Oc1cccc(-c2c3nc(c(-c4cccc(O)c4)c4ccc([nH]4)c(-c4cccc(O)c4)c4nc(c(-c5cccc(O)c5)c5ccc2[nH]5)CC4)C=C3)c1
active: [3] 9.44 µM | [4] 13.3 µM and 11.9 µM | [19] 26.6 µM
not listed: [1] | [18] | [20]
inactive: all other assays above

— PubChem BioAssay (Tox21)
